# Compound activity from PubChem BioAssay.
# DT40 TDP1 CPT: growth inhibition of DT40 Tdp1-/-;hTDP1 cells with camptothecin (screen for TDP1 inhibitors); chicken DT40 Tdp1-/-;hTDP1 cells + 20 nM CPT, ATP luminescence, 48 h; Potency, µM (series often up to 46.2 µM), inactives show at the highest dose activity change, negative = growth inhibition, actives largely listed as inhibitors; 420,000 tested, 12% active; also: potency is read from the fitted curve at half-maximal effect; nearly all actives have a fitted effect of over 55% in size
#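 Chicken DT40 Tdp1-/- cells complemented with human TDP1, 400 cells/well, exposed to compounds plus 20 nM camptothecin for at least 48 h at 37 C; viability read as ATP content by CellTiter-Glo luminescence.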
# ELG1 DNA repair: ELG1-dependent DNA repair inhibition; AID 504467; Potency, µM (top dose mostly 46.1 µM), without a hit: at the highest dose activity change, negative = inhibition, actives largely listed as inhibitors; HEK293T ELG1-luciferase reporter, luminescence, 16 h; DNA damage induced by 5-fluorouridine; 330,000 tested, 2.3% active; also: potency is read from the fitted curve at half-maximal effect; nearly all actives have a fitted effect of over 55% in size
#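 Step one: seed 2,000 cells per well. Step two: pin-transfer compound or DMSO alongside 5-fluorouridine. Step three: incubate 16 hr, 37 °C, 5% CO2. Step four: add ONE-Glo, wait 30 min, read luminescence.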
# HT1080 IDH1KD tx: toxicity to HT-1080 IDH1 knockdown cells (counter line). HT-1080 IDH1 knockdown viability, ATP luminescence, 48 h. Potency, µM (highest dose often 46.1 µM), without a hit: at the highest dose activity, negative = toxicity, actives largely listed as cytotoxic. 360,000 tested, 2% active;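 also: potency is read from the fitted curve at half-maximal effect; 0% = DMSO wells and -100% = cell-free medium wells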
#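 IDH1KD HT-1080 cells, 750/well, RPMI + 5% FBS; compound pinned after 2 h settling; 48 h, 37 °C; CellTiter-Glo luminescence; % activity normalised to DMSO and no-cell wells; curves fitted, classed by r2 and efficacy.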
# TDP1 cell noCPT: qHTS for Inhibitors of human tyrosyl-DNA phosphodiesterase 1 (TDP1): qHTS in cells in absence of CPT. DT40 Tdp1-/- hTDP1 cells, no CPT, ATP luminescence, 48 h. Potency, µM (series often up to 46.2 µM), for inactives: at the top dose activity change, negative = growth inhibition, most hits filed as inhibitors. 420,000 tested, 15% active. AID 686978, 2013; also: potency is read from the fitted curve at half-maximal effect; nearly all actives have a fitted effect of over 55% in size
#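 Chicken DT40 Tdp1-/- cells stably complemented with human TDP1 were seeded at 400 cells/well with DMSO in place of 20 nM camptothecin. After compound pinning, cells grew at least 48 hr at 37 °C; viability read by CellTiter-Glo luminescence.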
# HT1080NT lethal: kills 2HG-producing HT-1080-NT fibrosarcoma cells; HT-1080-NT fibrosarcoma viability, CellTiter-Glo ATP luminescence, 48 h; Potency, µM (titrated, usually from 46.1 µM), inactives show at the highest dose activity, negative = less viability, most hits filed as cytotoxic; 360,000 tested, 1.6% active;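 also: NT is the 2HG producing partner of a matched IDH1 knockdown line; potency is read from the fitted curve at half-maximal effect; 0% = DMSO-treated cells and -100% = media-only wells without cells; nearly all actives have a fitted effect of over 55% in size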
#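 Fibrosarcoma NT cells, 750 per well in 5% FBS RPMI, were exposed to compound for 48 hours. Viability: CellTiter-Glo luminescence.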
# IL-1B inflam inh: blocks inflammasome-driven IL-1 beta release | THP-1 LPS/ATP IL-1B secretion, AlphaLISA, 16 h; stronger effect = lower value | activity change, % at 57.5 µM | 360,000 tested, 4.7% active; in the data active = activity change below about -50%; inconclusive = mostly about -30% to -49%
#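 Secreted IL-1B measured by AlphaLISA bead assay after 16 h compound exposure of THP-1 cells; compounds (final up to 57.5 uM) added 1 h before LPS (250 ng/mL) and ATP (1.25 mM) stimulation; lower signal means less secretion.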
# Numbers without * were called inactive; u = inconclusive; x = no result given; ! = not confirmed by another sample; [ ] = another dose, or the depositor's remark. A selection: hits, their analogues and other compounds. The true share with any hit is near 19%. Unless noted, calls follow the shape of the dose curve; as a rule, active = well fitted curve in the direction sought with a large enough effect; inconclusive = small, poorly fitted or top-dose-only effect, or another doubt; inactive = no such curve, though single readings can be large; an effect the other way counts as inactive or inconclusive. Unless noted, % is scaled to controls: 0 for no effect and ±100 for the full control effect.
SMILES,DT40 TDP1 CPT,ELG1 DNA repair,HT1080 IDH1KD tx,TDP1 cell noCPT,HT1080NT lethal,IL-1B inflam inh
CC(C)[C@@H](CO)NC(=O)c1ccc2c3n(nc2c1)-c1ccccc1CO3,u,u,u,u,u,-9.4
COc1ccc(C)cc1NC(=O)CCN1CCN(c2ccccc2F)CC1,u,-0.2%,-8.0%,u,20.5%,6.5
Cc1ccc(C)c(NC(=O)c2nc(S(=O)(=O)Cc3ccc(F)cc3)ncc2Cl)c1,1.46µM*,x,x,2.06µM*,x,x
C[C@H]1CN=C2N(CCNC(=O)CCC3CCCCC3)[C@H](Cc3ccc(O)cc3)CN21,u,-5.4%,-1.6%,u,-3.4%,-10.7
O=C(CSc1nc2c([nH]c3ccccc32)c(=O)n1-c1ccccc1)Nc1ccc2c(c1)OCO2,u,x,x,23.1µM*,x,x
O=C(NCCN1CCC(n2c(=O)[nH]c3ccccc32)CC1)c1ccc(F)c(C(F)(F)F)c1,u,x,u,25.9µM*,u,u
NC(=O)CSc1nc2scc(-c3ccc(Cl)cc3)c2c(=O)n1Cc1ccccc1,9.2µM*,16.4µM*,-10.0%,8.2µM*,-24.6%,55.3
CC(=O)Nc1cc(-c2ccc(C(=O)NC3CC3)cc2)cn2c(-c3cccc(C(F)(F)F)c3)cnc12,u,x,16.4µM*,23.1µM*,u,-52.6*
COc1cccc(CC(=O)Nc2nc(-c3cc(OC)ccc3OC)cs2)c1,-24.7%,-20.0%,0.8%,-19.2%,3.2%,-26.5
O=C(CNCc1ccccc1)Nc1ccc(Cl)cc1,-17.5%,25.4%,8.2µM*,u,8.2µM*,1.1
COc1ccccc1C(CNC(=O)c1oc2ccccc2c1C)N1CCCC1 (stereo not given),u,-20.5%,13.0%,23.1µM*,0.6%,-5.9
COc1ccc(-c2ccc(CN3C(C)C(=O)N(Cc4cn(CCC5OCCO5)nn4)CCS3(=O)=O)cc2)cc1 (stereo not given),9.2µM*,x,4.7%,23.1µM*,-10.9%,-7.2
Cc1c(Cl)cccc1NC(=O)Nc1nnc(N2CCCCCC2)s1,-11.9%,x,x,-15.9%,x,x
COc1cc2ncnc(NCc3ccccc3C)c2cc1OC,u,u,8.1%,u,3.0%,-14.9
CC(C)(C)[C@@H]1COC(=O)[C@H](Cc2ccc(F)cc2)CC/C=C\C[C@H](CC(=O)N(CCO)Cc2ccccc2)C(=O)N1,9.2µM*,u,u,9.2µM*,u,u
O=C(Nc1ccc(OCc2ccccc2)cc1)c1ccccc1,18.5%,u,10.6%,-0.6%,10.9%,-15.8
Cc1ccc(CNC(=O)CCNC(=O)c2ccc([N+](=O)[O-])cc2)cc1,2.7%,3.6%,2.1%,-2.5%,19.4%,11.5
CC(=O)c1ccc(OCc2cc(C(=O)N3CCC(c4ccncc4)CC3)no2)cc1,11.6µM*,0.4%,23.1µM*,5.8µM*,18.4µM*,-12.0
CCOc1cccc(-c2nnc3sc(-c4cc(OC)c(OC)cc4OC)nn23)c1,x,-1.8%,x,x,x,x
COC(=O)c1ccc(OC)c(CN2C(=O)N(c3ccc(C(C)=O)cc3)S(=O)(=O)c3ccccc32)c1,14.6µM*,x,x,16.4µM*,x,x
COc1cc(N(C)C)c(OC)cc1/C=C1\Cc2ccccc2C1=O,u,x,x,11.2µM*,x,x
O=C(NC(=S)Nc1cccc(Cl)c1N1CCCCC1)c1ccco1,u,u,u,u,11.2µM*,17.5
O=S(=O)(c1ccc(NC(=S)NCCC(c2ccccc2)c2ccccc2)cc1)N1CCOCC1,20.6µM*,18.4µM*,u,23.1µM*,-27.0%,-15.5
O=[N+]([O-])c1ccc2nc(-c3ccc(OC(F)F)cc3)cn2c1,24.7%,u,u,-5.9%,u,16.0
O=C(CC1N=C2c3ccccc3N=C(SCC(=O)Nc3ccc(F)cc3)N2C1=O)NCc1ccco1 (stereo not given),u,x,x,16.4µM*,x,x
SMILES,DT40 TDP1 CPT,ELG1 DNA repair,HT1080 IDH1KD tx,TDP1 cell noCPT,HT1080NT lethal,IL-1B inflam inh
Cc1sc2ncnc(N3CCN(S(=O)(=O)c4ccccc4)CC3)c2c1C,8.2µM*,u,6.6%,6.51µM*,7.0%,32.5
COc1ccc(Oc2ncc3nc(-c4cccc(C#N)c4)c(=O)n(C)c3n2)cc1,9.7%,x,x,28.0%,x,x
Cc1ccc(N2CC(NS(=O)(=O)c3cccs3)CC2=O)cc1 (stereo not given),-5.4%,10.8%,4.6%,u,11.2%,-2.7
OC(CN1CC=C(/C=C/c2ccc(Br)cc2)CC1)c1ccccc1 (stereo not given),u,12.0%,u,u,u,-72.7*
Cc1cc(NC(=O)CSCC(=O)OCC(=O)c2ccc(Br)cc2)no1,7.2%,x,-1.8%,-3.8%,1.5%,30.3
O=C1/C(=C/c2ccccn2)COc2ccccc21,2.06µM*,u,-13.9%,4.61µM*,-21.4%,8.7
Nc1nonc1-c1nc2ccccc2n1CC(=O)N/N=C\c1ccc(-c2ccc(Cl)cc2)o1,7.31µM*,16.4%,1.6%,3.66µM*,0.8%,u
CC(C)[C@@H]1Cc2[nH]c(=O)[nH]c(=O)c2[C@H](c2ccc(F)cc2)O1,-6.2%,x,9.3%,-6.4%,14.0%,0.0
CC(=O)N1CCC(c2nc3ccccc3n2C(C)C(=O)NCc2ccccc2)CC1 (stereo not given),5.4%,x,5.7%,5.0%,17.1%,25.2
CC[C@@H](C)C(NC(=O)OC(C)(C)C)c1cn([C@@H](CCC(=O)OC(C)(C)C)C(=O)N2CCN(C(=O)OC(C)(C)C)CC2)nn1 (stereo not given in full),u,u,8.2%,14.6µM*,9.4%,u
Cc1ccc(CS(=O)(=O)c2ncc(Cl)c(C(=O)Nc3nnc(C(C)C)s3)n2)cc1,5.8µM*!,u,9.2µM*,11.6µM*,20.6µM*,-100.5*
CCOC(=O)CN(C)C(=O)c1cnn(-c2ncc3c(n2)-c2ccccc2CCC3)c1C,3.8%[9.04 µM],x,x,u,x,x
Cc1cccc(Oc2sc(C(=O)c3ccccc3)c(N)c2C#N)c1,u,u,u,u,u,-85.9*
CC1CCCC(C)N1C(=O)COC(=O)c1cc(=O)[nH]c2ccccc12 (stereo not given),30.5%,6.5%,13.5%,-14.8%,15.3%,15.0
COc1cc(F)cc(-c2ccc3c(c2)c(C#Cc2ccsc2)c(-c2cc(OC)cc(OC)c2)n3C)c1,u,u,-0.5%,14.6µM*,8.1%,-11.0
O=C(NC1CC1)c1c(O)c2ccccc2[nH]c1=O,u,u,-1.9%,-14.4%,-3.0%,-61.3*
CCC(=O)Nc1c(C#N)c2nc3ccccc3nc2n1C1CCCCC1,-4.5%,-7.5%,3.5%,-14.1%,-0.3%,19.6
COC(=O)c1ccc(C(NC(=O)OCc2ccccc2)/C(F)=C/[C@@H](C)C(=O)NCc2ccc(-c3ccccc3)cc2)cc1 (stereo not given in full),16.4µM*,24.8%,8.5%,u,-8.8%,-2.5
COc1cc(/C=C2\SC(c3ccccc3)=NC2=O)cc(Cl)c1O,20.6µM*,13.8%,15.1%,u,2.7%,34.7
